Results on 15 compounds are retold here after PubChem BioAssay (NCI).

Compounds without any hit were thinned out: in the full panel of roughly 83,000, 20% have a hit.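 Step 1: grow cells in 96-well plates. Step 2: add test compound at a single concentration. Step 3: incubate 48 h. Step 4: record percent growth.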 A number with no mark means an inactive call. Active and inactive are the calls of the source. Rule for the calls: active = growth percent below 10; inactive = the rest.

Test systems include T-47D breast; BT-549 breast; MDA-MB-435 melanoma; SW-620 colon; MCF7 breast; HCT-116 colon; HCC-2998 colon; KM12 colon.
Common to all, as to experiment: NCI-60 one-dose screen, 48 h (100 = growth as untreated, 0 = no growth, -100 = all killed)
Common to all, as to details: 10 µM unless noted

Regarding `Cc1c2cc[nH]c(=O)c2c(C)c2c1[nH]c1cc(OCCN3CCN(C)CC3)ccc12`, the growth was 22.7% in the test on T-47D breast; 33.3% in the test on BT-549 breast; 4.54% (active) with MDA-MB-435 melanoma; 9.61% (active) with SW-620 colon; -11.6% (active) in the test on MCF7 breast; 7.2% (active) with HCT-116 colon. Also, the growth is 35% in the test on HCC-2998 colon and 8.55% (active) with KM12 colon.

`CN(C)c1ccc(Nc2c3ccccc3nc3cc(NC(=O)CCN4CCCC4)ccc23)cc1`: the growth in the test on T-47D breast is 12.1%; in the test on BT-549 breast, 23.6%; with MDA-MB-435 melanoma it was -94.4% (active); with SW-620 colon it was -33.3% (active); in the test on MCF7 breast, -21.8% (active); in the test with HCT-116 colon it was -56.2% (active). The growth was -83.3% (active) with HCC-2998 colon and -34.8% (active) in the test on KM12 colon.

In the case of `CN1CCN(C(=O)[C@]23CCC(C)(C)C[C@H]2C2=CC[C@@H]4[C@@]5(C)C/C(=C/c6ccncc6)C(=O)C(C)(C)[C@@H]5CC[C@@]4(C)[C@]2(C)CC3)CC1`, the growth with T-47D breast is 37%; in the test with BT-549 breast, 80.2%; in the test on MDA-MB-435 melanoma, 48.2%; in the test with SW-620 colon, 33.8%; in the test on MCF7 breast, 18.1%; with HCT-116 colon it was 16.4%. The growth in the test on HCC-2998 colon is 43.8%; with KM12 colon, 45.8%.

As to `C=C(CBr)[C@@H]1CC[C@]2(COC(C)=O)CC[C@]3(C)[C@H](CC[C@@H]4[C@@]5(C)CCCNC(C)(C)[C@@H]5CC[C@]43C)[C@@H]12`, the growth is 25.9% with T-47D breast; 36.2% in the test on BT-549 breast; 54.5% in the test on MDA-MB-435 melanoma; 31.5% in the test on SW-620 colon; 21.5% in the test with MCF7 breast; 15.3% in the test on HCT-116 colon. The growth in the test on HCC-2998 colon is 50.8%; with KM12 colon, 41.9%.

With `Cc1ncc(C(=O)Nc2ccc(CN3CCN(C)CC3)c(C(F)(F)F)c2)cc1C#Cc1cnc(N)cc1C#N`, the growth with T-47D breast is 57.8%; with BT-549 breast it was 38%; with MDA-MB-435 melanoma it was -95.8% (active); in the test on SW-620 colon, -57.4% (active); with MCF7 breast, -75.6% (active); with HCT-116 colon, -71.5% (active). Also, the growth in the test with HCC-2998 colon is 54.5%; in the test on KM12 colon, -83.1% (active).

Turning to `N#CC(C#N)=Cc1cc2ccccc2nc1Oc1ccc(C(F)(F)F)cc1`, the growth was 90.6% in the test on T-47D breast; 96.2% in the test with BT-549 breast; 97% in the test on MDA-MB-435 melanoma; 74.5% with SW-620 colon; 56.9% with MCF7 breast; 89.8% with HCT-116 colon. In addition, the growth in the test with HCC-2998 colon was 106%; in the test with KM12 colon, 88.5%.

Take `COc1cc2c(cc1OC)C(=O)/C(=C/c1cc(C)c(O)c(C)c1)S2`: the growth is 42% in the test with T-47D breast; 36.9% in the test on BT-549 breast; -9.36% (active) with MDA-MB-435 melanoma; 33.4% in the test with SW-620 colon; 20% in the test with MCF7 breast; 23.1% in the test with HCT-116 colon. In addition, the growth in the test on HCC-2998 colon is 60.4%; in the test with KM12 colon, 26.2%.

Take `COc1ccc(-c2nc([C@@H](C)Sc3nc(N)cc(N)n3)c(C)s2)cc1OCCN1CCOCC1`: the growth with T-47D breast is 99.5%; with BT-549 breast, 96.1%; in the test on MDA-MB-435 melanoma, 110%; in the test on SW-620 colon, 107%; in the test with MCF7 breast, 101%; in the test with HCT-116 colon it was 103%. Further, the values for the growth with HCC-2998 colon and in the test with KM12 colon were 83.9% and 104%, respectively.

Take `N#CC1=C(N)Oc2c(ccc3ccccc23)C1c1ccccc1Cl` (stereo not given): the growth in the test with T-47D breast is 66.5%; in the test with BT-549 breast, 20.7%; with MDA-MB-435 melanoma it was -41.2% (active); in the test on SW-620 colon, 21.9%; with MCF7 breast it was 16.8%; in the test with HCT-116 colon it was 11.9%. Besides, the growth is 17.7% in the test with HCC-2998 colon and 12.8% with KM12 colon.

For `NC(=NCCCOc1ccc(F)cc1)Nc1ccc(I)cc1`, the growth is 28.2% in the test on T-47D breast; 74.8% in the test on BT-549 breast; 64.4% in the test on MDA-MB-435 melanoma; 67.1% in the test on SW-620 colon; 10% in the test on MCF7 breast; 58.7% in the test on HCT-116 colon. For the same compound, the results for the growth with HCC-2998 colon and in the test with KM12 colon were 29.2% and 87.8%, respectively.

As to `CCOC(=O)CSc1nc2ccccc2c(=O)n1Cc1ccc(S(N)(=O)=O)cc1`, the growth in the test with T-47D breast is 102%; in the test on BT-549 breast it was 105%; in the test with MDA-MB-435 melanoma, 102%; with SW-620 colon it was 98.6%; in the test with MCF7 breast it was 96.7%; in the test on HCT-116 colon it was 102%. The growth with HCC-2998 colon was 109%; in the test with KM12 colon, 104%.

With `Cc1ccc(-n2nc3c(c(C#N)c2=O)CC(c2ccccc2[N+](=O)[O-])C([N+](=O)[O-])=C3O)cc1` (stereo not given), the growth is 65.5% with T-47D breast; 93.2% in the test with BT-549 breast; 96.7% in the test with MDA-MB-435 melanoma; 89.1% with SW-620 colon; 55.4% with MCF7 breast; 86.9% in the test with HCT-116 colon. Besides, the growth in the test with HCC-2998 colon was 116%; with KM12 colon it was 82.3%.

On to `Cc1cnc(C(=O)Nc2nc3ccc(S(=O)(=O)Nc4ccc(C(C)(C)C)cc4)cc3[nH]2)cn1`, for which the growth in the test on T-47D breast was 27.1%; in the test with BT-549 breast, 26.7%; in the test on MDA-MB-435 melanoma, -64.6% (active); in the test with SW-620 colon, 18.6%; in the test on MCF7 breast, 22.4%; in the test on HCT-116 colon, 14.2%. For the same compound, the results for the growth in the test on HCC-2998 colon and in the test with KM12 colon were 33.3% and 22.9%, respectively.

`CCCCCC(=O)Oc1ccc(/C(=C(\C)c2ccccc2)c2ccc(OCCN3CCCCC3)cc2)cc1`: the growth is 37.3% with T-47D breast; 78.4% in the test on BT-549 breast; 85.9% in the test with MDA-MB-435 melanoma; 87.9% in the test on SW-620 colon; 27.7% with MCF7 breast; 56.6% in the test on HCT-116 colon. Besides, the growth was 79.1% in the test with HCC-2998 colon and 71.6% in the test on KM12 colon.

In the case of `Cc1cccc(NC(=O)Nc2ccc(-n3cnc4cc(-c5ccc(O)cc5)ccc43)cc2)c1`, the growth with T-47D breast was 4.01% (active); with BT-549 breast, 70.8%; with MDA-MB-435 melanoma, 25.9%; in the test with SW-620 colon it was 29.6%; with MCF7 breast it was 16.9%; in the test on HCT-116 colon, 16.1%. In addition, the growth with HCC-2998 colon was 63.6%; in the test with KM12 colon, 13%.
